# Bioassay records as filed in PubChem.
# Mito fusion yeast – blocks mitochondrial division or promotes mitochondrial fusion; S. cerevisiae fusion-defective mutant growth rescue, CellTiterGlo 48 h; Potency, µM (doses to about 46.1 µM), for the others: at the highest dose growth rescue (activation), usual class: activators; 320,000 compounds, 0.23% hits; AID 485298; note: % of control where 0% means no effect; nearly all actives have a fitted effect of over 45% in size
#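 Compounds are tested for their ability to restore growth of mitochondrial fusion-defective yeast strains at non-permissive 37C in YPEG medium over 48 hours. Viability is quantified by luciferase luminescence.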
# Eya2 phos inh – blocks the phosphatase activity of human Eya2. recombinant Eya2, OMFP fluorescence dephosphorylation (OMFP is methylfluorescein phosphate). Potency, µM (series often up to 76.9 µM), inactives show at the top dose activity, negative = inhibition, most hits filed as inhibitors. 330,000 compounds, 0.006% hits; note: % is set by controls: 0 for no effect and ±100 for the full control effect
# Target sequence (O00167 whole entry, looked up): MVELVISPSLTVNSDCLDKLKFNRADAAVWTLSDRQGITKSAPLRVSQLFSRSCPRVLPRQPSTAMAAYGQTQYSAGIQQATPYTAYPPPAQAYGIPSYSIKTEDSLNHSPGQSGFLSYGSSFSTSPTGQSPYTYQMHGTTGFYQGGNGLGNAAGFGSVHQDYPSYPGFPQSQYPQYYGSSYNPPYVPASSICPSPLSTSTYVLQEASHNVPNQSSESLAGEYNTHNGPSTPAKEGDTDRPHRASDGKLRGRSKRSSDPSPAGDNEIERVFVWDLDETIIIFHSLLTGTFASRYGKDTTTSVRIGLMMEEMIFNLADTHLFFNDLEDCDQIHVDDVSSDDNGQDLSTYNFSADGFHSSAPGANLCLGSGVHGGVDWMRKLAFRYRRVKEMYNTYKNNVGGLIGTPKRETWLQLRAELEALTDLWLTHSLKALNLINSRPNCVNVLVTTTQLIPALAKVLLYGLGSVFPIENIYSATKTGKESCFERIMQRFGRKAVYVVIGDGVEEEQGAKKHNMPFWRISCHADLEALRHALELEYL
#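 Eya2 (0.2 uM) preincubated 10 min at ambient with compound, then OMFP substrate added at 50 uM; 10 min reaction in 50 mM HEPES pH 7.5, 50 mM NaCl, 5 uM MgCl2, 0.05% BSA, 1 mM DTT. Fluorescence read at Ex 485/Em 525 nm.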
# AT treatment – candidate therapy for ataxia-telangiectasia. 320,000 compounds, 0.19% hits. AID 485349. Potency, µM (highest dose often 57.5 µM), for the others: at the top dose activation, most hits filed as activators. F2112 A-T fibroblasts, KAP-1 phosphorylation AlphaLISA; neocarzinostatin DNA damage 30 min before lysis; note: % of control where 0% means no effect; nearly all actives have a fitted effect of over 45% in size
#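 ATM-like activity read as KAP-1 phosphorylation via AlphaLISA donor/acceptor antibody pairs after lysis and 6 hr at 25C. Cells were ATM-null patient fibroblasts (F2112, hTERT), dosed 60 min, then exposed to the DSB inducer NCS for 30 min.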
# N370S GC mod – inhibits or activates N370S mutant glucocerebrosidase; AID 2101; P04062; N370S GC spleen homogenate, 4MU-glucoside fluorescence; Potency, µM (top dose mostly 59.4 µM), for the others: at the highest dose activity change, negative = inhibition, hits mostly inhibitors; 330,000 compounds, 0.092% hits;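 note: 0% = full enzyme activity and -100% = no enzyme basal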
# * marks the source's active call; other numbers are inactive results; ? = inconclusive; . = not tested or not shown. Sampled rows, rich in hits. Any-hit rate of the full collection: about 0.47%. Calls come from the whole dose curve; as a rule, active = well fitted curve in the direction sought with a large enough effect; inconclusive = small, poorly fitted or top-dose-only effect, or another doubt; inactive = no such curve, though single readings can be large; an effect the other way counts as inactive or inconclusive. Potency is the fitted concentration of half-maximal effect.
SMILES,Mito fusion yeast,Eya2 phos inh,AT treatment,N370S GC mod
N#CC(=C(\N)Sc1ccccc1N)/C(C#N)=C(/N)Sc1ccccc1N,18µM*,5%,.,-2%
CCOC(=O)c1c(CC(C)C)csc1NC(=O)COC(=O)c1ccc(O)cc1,-1%,-24%,1%,-6%
COc1cc(CCC(=O)OCC(=O)N2CCc3ccccc32)cc(OC)c1OC,11%,7%,8.9µM*,20%
O=C(c1cc(N2C(=O)C3C4CCC(C4)C3C2=O)ccc1Cl)N1CCN(c2ccc(F)cc2)CC1 (stereo unspecified),5.6µM*,-14%,2%,11%
NC(=O)C1CC(=O)N(c2ccc(OCC(=O)Nc3ccccc3F)cc2)C1 (stereo unspecified),3%,-2%,20%,.
O=C1c2ccccc2C(=O)N1CCCc1c[nH]c2ccc(Cl)cc12,18µM*,-14%,-2%,8%
C[C@]12CC[C@H](O)CC1=CCC1C2CC[C@@]2(C)C1CCC21OCCO1 (stereo partly specified),.,5%,16%,.
Clc1ccc(-c2nnc(-c3ccco3)nc2N2CCCCC2)cc1,11µM*,-9%,0%,?
O=C(Nc1ccccc1N1CCCCC1)c1ccccc1F,23%,-5%,28µM*,-4%
Cc1ccc2c(c1)c1c(n2CC(O)CNC2CCCCC2)CCCC1 (stereo unspecified),1%,2%,-8%,-16%
NNc1nc(Nc2ccccc2)nc(Nc2ccccc2)n1,1%,-3%,-9%,11%
O=C(NC1CCN(Cc2ccccc2)CC1)c1ccccc1Cl,-1%,12%,10%,3%
O=[N+]([O-])c1cc(S(=O)(=O)C(F)(F)F)ccc1N1CCN(c2ccccc2)CC1,?,-1%,-12%,-18%
Cc1cc(C)cc(NC(=O)C2C3C=CC4(O3)C2C(=O)N(CCCN2CCCC2)C4C(=O)NC2CCCC(C)C2C)c1 (stereo unspecified),38%,11%,32%,-16%
COc1ccccc1NC(=S)NC12CN3CN(CN(C3)C1)C2,7%,-11%,-3%,-3%
O=C(CN1C(=O)S/C(=C\c2ccccc2Cl)C1=O)NCCCn1ccnc1,4µM*,-9%,-3%,?
O=C(Nc1ccc(Cl)c(S(=O)(=O)N2CCOCC2)c1)C1CCC1,6%,-3%,1%,.
Cc1c(Cl)cccc1Nc1nc(N)nc(CSc2nc3ccccc3s2)n1,8.9µM*,-3%,0%,7%
COc1ccc(N2CCN(C(=O)CSc3nnc4n3C(C)(C)Cc3ccccc3-4)CC2)cc1,-1%,-14%,.,30%
CN1CCN(c2nc3cc(C(F)(F)F)ccc3n3cccc23)CC1,18µM*,-2%,.,-20%
Cc1ccccc1-c1nc(NCc2cccs2)c2ccccc2n1,.,.,.,7.1µM*
COC(=O)c1cc2c(C)nn(C)c2s1,5.6µM*,0%,-1%,-3%
COc1ccc(C2c3ccc(O)cc3Oc3ncn(CCCO)c(=N)c32)cc1 (stereo unspecified),-2%,8%,25µM*,-3%
CC(C)(C)OC(=O)N1CSC[C@H]1C(=O)NC[C@H](CC(=O)O)c1ccc(Cl)cc1,16%,22%,7.1µM*,-7%
Nc1ccc(C(=O)OCC(=O)N2CCc3ccccc3C2)cc1[N+](=O)[O-],11µM*,-2%,-2%,18%
SMILES,Mito fusion yeast,Eya2 phos inh,AT treatment,N370S GC mod
COCCN(C(=S)Nc1cccc(C)c1C)C(C)c1ccco1 (stereo unspecified),1%,-5%,2%,7%
Cc1ccc(C)c(N2CCN(S(=O)(=O)c3ccc4c(c3)NC(=O)CC(=O)N4)CC2)c1,0%,-7%,-1%,14µM*
O=C(Nc1ccccc1N1CCCC1)c1ccccc1F,6%,-2%,15%,20%
COc1ccccc1C(=O)O/N=C1/CCCc2c1ccc(OC)c2[N+](=O)[O-],1%,13%,13%,-1%
Cc1cccc(OCCCn2c(=O)oc3ccc(C)cc32)c1,23%,-6%,11%,16%
Cc1ccc2c(c1)Sc1ccccc1CC2=O,-7%,6%,40µM*,.
O=C(O)CCC(=O)NN1C(=O)c2ccccc2NC1c1ccco1 (stereo unspecified),1%,-29%,0.79µM*,1%
CC1CN(C(=O)Cn2cc(S(=O)(=O)CC(=O)N(C)c3ccccc3)c3ccccc32)CC(C)O1 (stereo unspecified),3%,-18%,4%,-2%
CC(C)c1ccc(C(O)P(=O)(OC2CCCCC2)OC2CCCCC2)cc1 (stereo unspecified),13µM*,-24%,-35%,5%
COc1ccc(C(=O)Nc2cc3c(cc2N2CCCCC2)n(C)c(=O)n3C)cc1OC,13µM*,-2%,-4%,0%
Cc1[nH]c2c(C)cccc2c1CC(=O)O,?,-8%,-1%,6%
O=C1C=C(c2cccc(Cl)c2O)C[C@@H](c2ccc3c(c2)OCO3)C1,11µM*,-10%,-5%,.
CN(Cc1ccccc1F)C(=O)c1ccc(Oc2ccccc2)cc1,22%,2%,14µM*,-11%
COc1ccc2c(c1)CC/C2=N\OC(=O)c1ccccc1OC,35µM*,-11%,8%,4%
O=C1C=C(c2cccc(Cl)c2)C[C@@H](c2ccc3c(c2)OCO3)C1,?,4%,19%,.
CN(C)/C=C1\C=C2C(=O)c3ccccc3N2C1=O,2%,?,-5%,-16%
Cc1cccc(CNc2ccnc(-c3ccoc3)n2)c1,.,.,.,5%
COc1cc(C(=O)Nc2cc3c(cc2N2CCCCC2)n(C)c(=O)n3C)cc(OC)c1OC,13µM*,-3%,18%,13%
CCCC(=O)c1ccc2c(c1)OCCO2,1%,13%,0%,-21%
COc1ccc(N2CCN(C(=O)c3cc(N4C(=O)C5C6CCC(C6)C5C4=O)ccc3Cl)CC2)cc1 (stereo unspecified),-1%,-11%,-10%,-3%
N#CCCN(C(=O)COC(=O)c1ccc2c(c1)OCO2)c1ccccc1,-4%,-4%,0%,.
COc1ccc(NC(=O)C2C3C=CC4(O3)C2C(=O)N(CCN2CCCCC2)C4C(=O)NC2CCCC(C)C2C)cc1 (stereo unspecified),32µM*,-12%,-1%,-8%
Cc1csc(NC(=O)C2CCCN(S(=O)(=O)c3cccnc3)C2)n1 (stereo unspecified),-1%,11%,7%,-2%
COc1ccc(/C=N/Nc2nc(=O)[nH]nc2C)cc1OC,-2%,-17%,7.1µM*,-1%
CN(Cc1ccc(C(F)(F)F)cc1)C(=O)c1ccc(Oc2ccccc2)cc1,-17%,-17%,-3%,0%
